Experiment [1] concerns the target 6-phosphogluconate dehydrogenase, decarboxylating (Homo sapiens) (UniProt P52209). Nature of the experiment: inhibition of human phosphogluconate dehydrogenase – biochemical, recombinant enzyme, NADPH absorbance, primary screen (AID 1159550;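 active means at least 20% inhibition of 6-phosphogluconate dehydrogenase activity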). The conditions noted are these: recombinant 6PGD, NADPH absorbance 341 nm; at 10 µM; stronger effect = higher value.
Experiment [2] is described as follows: EMT-state selective cytotoxicity in co-culture – imaging, PC-3E GFP, TEM4-18 mCherry, primary screen (AID 1345086;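 active means compounds killing one labelled cell type while sparing the other, by normalised counts and ratio limits, not self-fluorescent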;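 on all read-outs here: cells exposed to compound for 72 h before imaging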;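 on red/green cell ratio (normalised): normalised mesenchymal count divided by normalised epithelial count so high means epithelial killing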). Particulars: PC-3E GFP / TEM4-18 mCherry co-culture, imaging cell counts, at 1 µM; for red/green cell ratio (normalised): actives lie on both sides, counts scaled to control wells, 1 = unselective.
Experiment [3] can be described thus: MELAS cybrid and Rieske KO viability enhancers – cell-based, MELAS cybrids, Rieske KO mouse fibroblasts, CellTiter-Glo, primary screen (AID 1508586;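 active means mean z-score across replicates of 1.96 or higher in either the MELAS or the Rieske mutant cell line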;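 further: z relative to plate mean and SD of compound and empty wells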). The conditions noted are these: low glucose. On the technique in general: Cellular ATP, detected with luciferase, serves as a proxy for viable cell number.
In experiment [4] the target is NAD(+) hydrolase SARM1 (Homo sapiens) (UniProt Q6SZW1). The experiment is described as follows: blocking NAD cleavage by SARM1 SAM-TIR – cell lysate, NAD-Glo luminescence (AID 1508614;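 active means compound whose remaining NAD level is above about 45 nM, limit read from the data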). Particulars: SAM-TIR HEK293T lysate NADase, at 1 µM, stronger effect = higher value.
Sequence of NAD(+) hydrolase SARM1 (Homo sapiens) (Q6SZW1 whole entry, looked up, the tested form may be a part): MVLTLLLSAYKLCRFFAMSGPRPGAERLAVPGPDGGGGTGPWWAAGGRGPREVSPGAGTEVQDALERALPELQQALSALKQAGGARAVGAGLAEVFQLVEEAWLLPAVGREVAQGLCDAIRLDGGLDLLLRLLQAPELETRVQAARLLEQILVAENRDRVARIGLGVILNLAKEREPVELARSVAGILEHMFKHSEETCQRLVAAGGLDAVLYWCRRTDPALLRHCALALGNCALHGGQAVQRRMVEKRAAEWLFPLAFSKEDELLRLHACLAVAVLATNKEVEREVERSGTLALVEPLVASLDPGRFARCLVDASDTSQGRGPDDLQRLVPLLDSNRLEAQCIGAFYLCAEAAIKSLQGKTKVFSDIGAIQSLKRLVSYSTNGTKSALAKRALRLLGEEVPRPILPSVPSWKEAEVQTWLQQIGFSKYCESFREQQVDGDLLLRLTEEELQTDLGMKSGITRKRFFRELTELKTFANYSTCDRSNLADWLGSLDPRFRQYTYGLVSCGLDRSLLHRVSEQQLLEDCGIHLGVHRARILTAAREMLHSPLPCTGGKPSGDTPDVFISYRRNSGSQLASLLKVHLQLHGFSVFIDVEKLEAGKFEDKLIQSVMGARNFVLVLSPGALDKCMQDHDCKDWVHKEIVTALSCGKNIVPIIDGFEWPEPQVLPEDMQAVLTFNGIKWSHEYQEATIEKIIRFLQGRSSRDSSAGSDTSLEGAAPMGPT
Experiment [5] addresses Mitogen-activated protein kinase 7 (Homo sapiens) (UniProt Q13164). The experiment is described as follows: Gal4-ERK5 driven luciferase induction – cell-based, HTS, primary screen (AID 1508626;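 active means luciferase signal above three times the same-plate solvent-only control wells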;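 further: luciferase driven by Gal4-ERK5 fusion binding five Gal4 sites before minimal TATA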). Particulars: HeLa Gal4-ERK5 transactivation, 18 h, at 5 µM, stronger effect = higher value.
A short description of experiment [6]: galactose survival enhancers in mitochondrial complex I cybrids – cell-based, galactose medium, ATP luminescence, primary screen (AID 1645843;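 active means z-score of at least 1.8 in each of two replicates, scored against plate mean and spread of sample wells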;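 further: positive z means more ATP and so rescue of galactose-driven cybrid death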). The conditions noted are these: complex I mutant cybrid cells, 72 h, stronger effect = higher value.
Experiment [7] in a line: drug combination growth inhibition, ovarian cancer – cell-based, oncology-focused library, rucaparib conditional, profiling panel (AID 1508598). The conditions noted are these: patient-derived ovarian cancer cells, CellTiter-Glo viability, 144 h, stronger effect = lower value.
Setting [8] is: measured here: epithelial PC-3E GFP cell survival.
[9] abbreviates: measured here: mesenchymal TEM4-18 mCherry cell survival.
Where [10] appears, read: MELAS cybrid survival, CellTiter-Glo 48 h, stronger effect = higher value.
Setting [11] is: Rieske KO mouse fibroblast survival, CellTiter-Glo 72 h.

Structures are written as SMILES. Where “and” joins values, the source holds several entries; their conditions need not be identical. Equal entries are not always repeated. Calls of active or inactive are those of the source.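 How the source made its calls, unless noted: active means normalized viability below 100% at a tested concentration; inactive means the rest.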

Sequence of 6-phosphogluconate dehydrogenase, decarboxylating (Homo sapiens) (P52209 whole entry, looked up): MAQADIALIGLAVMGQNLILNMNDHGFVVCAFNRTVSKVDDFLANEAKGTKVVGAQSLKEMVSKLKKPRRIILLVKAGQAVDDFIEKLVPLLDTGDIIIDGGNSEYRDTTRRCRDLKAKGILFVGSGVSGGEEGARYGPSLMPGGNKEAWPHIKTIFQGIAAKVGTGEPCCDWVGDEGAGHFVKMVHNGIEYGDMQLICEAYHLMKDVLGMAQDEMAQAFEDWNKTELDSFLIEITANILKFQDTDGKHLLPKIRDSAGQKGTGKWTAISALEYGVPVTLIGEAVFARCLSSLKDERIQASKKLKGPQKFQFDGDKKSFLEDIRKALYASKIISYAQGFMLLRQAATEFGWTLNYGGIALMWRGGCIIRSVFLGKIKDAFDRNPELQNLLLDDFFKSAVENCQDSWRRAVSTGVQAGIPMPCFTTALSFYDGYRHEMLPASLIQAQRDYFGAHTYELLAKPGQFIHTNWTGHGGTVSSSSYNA
Sequence of Mitogen-activated protein kinase 7 (Homo sapiens) (Q13164 whole entry, looked up, the tested form may be a part): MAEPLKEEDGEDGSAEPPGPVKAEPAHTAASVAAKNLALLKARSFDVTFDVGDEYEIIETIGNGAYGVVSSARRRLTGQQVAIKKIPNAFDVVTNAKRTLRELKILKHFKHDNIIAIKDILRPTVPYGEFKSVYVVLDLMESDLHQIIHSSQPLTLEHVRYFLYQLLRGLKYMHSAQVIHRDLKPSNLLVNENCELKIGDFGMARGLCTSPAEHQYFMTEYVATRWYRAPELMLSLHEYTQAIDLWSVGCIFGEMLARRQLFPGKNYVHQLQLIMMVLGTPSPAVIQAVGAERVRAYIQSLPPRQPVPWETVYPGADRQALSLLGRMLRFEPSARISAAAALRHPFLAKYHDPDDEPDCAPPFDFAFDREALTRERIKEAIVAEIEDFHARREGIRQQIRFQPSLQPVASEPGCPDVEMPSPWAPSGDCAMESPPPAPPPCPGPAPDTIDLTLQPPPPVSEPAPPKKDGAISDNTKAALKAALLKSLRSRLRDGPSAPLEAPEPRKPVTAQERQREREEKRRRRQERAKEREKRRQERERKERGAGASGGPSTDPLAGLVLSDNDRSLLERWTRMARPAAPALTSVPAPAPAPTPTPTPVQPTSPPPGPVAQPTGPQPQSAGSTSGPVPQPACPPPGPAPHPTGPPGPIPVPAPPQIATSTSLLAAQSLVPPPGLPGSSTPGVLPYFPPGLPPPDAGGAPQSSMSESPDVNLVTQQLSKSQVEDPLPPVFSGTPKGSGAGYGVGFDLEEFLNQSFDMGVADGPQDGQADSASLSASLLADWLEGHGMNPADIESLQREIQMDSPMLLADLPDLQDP

In general, inhibition refers to the relative decrease from the control value, in per cent. On to `O=C(/C=C/C(=O)Oc1ccccc1C(=O)O)Oc1ccccc1C(=O)O`, for which the inhibition in experiment [1] was -15.7% (inactive). Moreover, in experiment [2], the red/green cell ratio (normalised) was 1.09 (inactive). The figures for the normalised cell number in experiment [2] (setting [8]) and in experiment [2] (setting [9]) were 1.17 and 1.27, respectively.
On the same counts, the results for `C[C@]12CC[C@@H](O)C[C@H]1CCc1ccccc12` are -3.83% (inactive), 1.08 (inactive), 1.09 and 1.17.
The like results for `O=C1CC(c2ccccc2)Oc2ccccc21` (stereo not given) were, in that order, 1.48% (inactive), 0.93 (inactive), 1.14 and 1.06.
In the case of `COc1cc(CNC(=O)CCCC/C=C/C(C)C)ccc1O`, in experiment [1], the inhibition was 18.7% (inactive). Moreover, the red/green cell ratio (normalised) in experiment [2] is 0.88 (inactive). The normalised cell number in experiment [2] (setting [8]) was 1.14; in experiment [2] (setting [9]), 1. The z-score is -0.437 (inactive) in experiment [3] (setting [10]); -0.16 in experiment [3] (setting [11]); 0.07 (inactive) and 0.225 (inactive) in experiment [6]. The remaining NAD in experiment [4] was 10 nM (inactive). Further, the luciferase signal in experiment [5] is 32 AU (inactive).
For the compound `CC(=O)/C(=C\c1ccccc1)CC(=O)O`, the inhibition in experiment [1] was 3.72% (inactive). Also, in experiment [2], the red/green cell ratio (normalised) was 0.99 (inactive). Moreover, the normalised cell number is 1.18 in experiment [2] (setting [8]) and 1.16 in experiment [2] (setting [9]).
For orientation: viability means a read-out of living cells in per cent, often relative to untreated cells. For `CC/C(=C(\c1ccccc1)c1ccc(OCCN(C)C)cc1)c1ccccc1`, the inhibition in experiment [1] is 1.2% (inactive). The red/green cell ratio (normalised) in experiment [2] is 1.09 (inactive). Moreover, the normalised cell number in experiment [2] (setting [8]) turned out to be 0.93; in experiment [2] (setting [9]), 1.01. The z-score in experiment [3] (setting [10]) was -0.656 (inactive) and -1.22 (inactive); in experiment [3] (setting [11]), 0.287 and -0.548. Further, the viability in experiment [7] (at 0.000305 µM, OCI-C5x cells, with rucaparib 10 µM, 100% = cells with rucaparib alone) was 93.5% (active); in experiment [7] (at 0.000305 µM, OCI-C5x cells, without rucaparib), 95.2% (active); in experiment [7] (at 0.000305 µM, OCI-P5x cells, with rucaparib 20 µM, 100% = cells with rucaparib alone), 89.3% (active); in experiment [7] (at 0.000305 µM, OCI-P5x cells, without rucaparib), 83.7% (active); in experiment [7] (at 0.00122 µM, OCI-C5x cells, with rucaparib 10 µM, 100% = cells with rucaparib alone) it was 109% (inactive); in experiment [7] (at 0.00122 µM, OCI-C5x cells, without rucaparib), 97.1% (active). Further, the viability in experiment [7] (at 0.00122 µM, OCI-P5x cells, with rucaparib 20 µM, 100% = cells with rucaparib alone) is 92.3% (active); in experiment [7] (at 0.00122 µM, OCI-P5x cells, without rucaparib), 91.4% (active); in experiment [7] (at 0.00488 µM, OCI-C5x cells, with rucaparib 10 µM, 100% = cells with rucaparib alone), 103% (inactive); in experiment [7] (at 0.00488 µM, OCI-C5x cells, without rucaparib), 93.8% (active); in experiment [7] (at 0.00488 µM, OCI-P5x cells, with rucaparib 20 µM, 100% = cells with rucaparib alone) it was 101% (inactive); in experiment [7] (at 0.00488 µM, OCI-P5x cells, without rucaparib), 97.9% (active). Further, the viability in experiment [7] (at 0.0195 µM, OCI-C5x cells, with rucaparib 10 µM, 100% = cells with rucaparib alone) is 107% (inactive); in experiment [7] (at 0.0195 µM, OCI-C5x cells, without rucaparib), 97.1% (active); in experiment [7] (at 0.0195 µM, OCI-P5x cells, with rucaparib 20 µM, 100% = cells with rucaparib alone) it was 89.8% (active); in experiment [7] (at 0.0195 µM, OCI-P5x cells, without rucaparib), 99.8% (active); in experiment [7] (at 0.0781 µM, OCI-C5x cells, with rucaparib 10 µM, 100% = cells with rucaparib alone) it was 99.2% (active); in experiment [7] (at 0.0781 µM, OCI-C5x cells, without rucaparib), 92.3% (active). Also, the viability was 97% (active) in experiment [7] (at 0.0781 µM, OCI-P5x cells, with rucaparib 20 µM, 100% = cells with rucaparib alone); 99.7% (active) in experiment [7] (at 0.0781 µM, OCI-P5x cells, without rucaparib); 110% (inactive) in experiment [7] (at 0.313 µM, OCI-C5x cells, with rucaparib 10 µM, 100% = cells with rucaparib alone); 95.3% (active) in experiment [7] (at 0.313 µM, OCI-C5x cells, without rucaparib); 97.5% (active) in experiment [7] (at 0.313 µM, OCI-P5x cells, with rucaparib 20 µM, 100% = cells with rucaparib alone); 102% (inactive) in experiment [7] (at 0.313 µM, OCI-P5x cells, without rucaparib). For the same compound, the viability in experiment [7] (at 1.25 µM, OCI-C5x cells, with rucaparib 10 µM, 100% = cells with rucaparib alone) is 98.2% (active); in experiment [7] (at 1.25 µM, OCI-C5x cells, without rucaparib), 100% (inactive); in experiment [7] (at 1.25 µM, OCI-P5x cells, with rucaparib 20 µM, 100% = cells with rucaparib alone) it was 100% (inactive); in experiment [7] (at 1.25 µM, OCI-P5x cells, without rucaparib) it was 106% (inactive); in experiment [7] (at 5 µM, OCI-C5x cells, with rucaparib 10 µM, 100% = cells with rucaparib alone), 95.5% (active); in experiment [7] (at 5 µM, OCI-C5x cells, without rucaparib), 100% (active). Moreover, the viability in experiment [7] (at 5 µM, OCI-P5x cells, with rucaparib 20 µM, 100% = cells with rucaparib alone) was 97.5% (active); in experiment [7] (at 5 µM, OCI-P5x cells, without rucaparib), 101% (inactive). Besides, in experiment [4], the remaining NAD is 10 nM (inactive). Also, in experiment [5], the luciferase signal was 84 AU (inactive).
Take `Cc1cc(=O)oc2cc(O)cc(O)c12`: in experiment [1], the inhibition is 3.6% (inactive). The red/green cell ratio (normalised) in experiment [2] is 0.8 (inactive). For the same compound, the normalised cell number in experiment [2] (setting [8]) was 1.18; in experiment [2] (setting [9]) it was 0.94.
For `O=C(O[C@@H]1Cc2c(O)cc(O)cc2O[C@@H]1c1cc(O)c(O)c(O)c1-c1c([C@H]2Oc3cc(O)cc(O)c3C[C@H]2OC(=O)c2cc(O)c(O)c(O)c2)cc(O)c(O)c1O)c1cc(O)c(O)c(O)c1`, the inhibition in experiment [1] is -4.6% (inactive). Also, in experiment [2], the red/green cell ratio (normalised) was 1.06 (inactive). In addition, the figures for the normalised cell number in experiment [2] (setting [8]) and in experiment [2] (setting [9]) were 0.89 and 0.94, respectively.
The like results for `O=C(O)c1cc(=O)c(O)c2c(O)c(O)ccc2c1` were, in that order, 31% (active), 0.86 (inactive), 1.29 and 1.11.
On the same counts, the results for `CC[C@H](/C=C/C(C)C1CCC2C3CCC4=CC(=O)CC[C@]4(C)C3CC[C@]12C)C(C)C` (stereo not given in full) are 11.4% (inactive), 0.98 (inactive), 0.99 and 0.97.
On the same counts, the results for `COc1cc(OC)c2c(OC)c(-c3ccc4c(c3)OCO4)c(=O)oc2c1` are -4.99% (inactive), 1.02 (inactive), 0.92 and 0.94.

Values taken from PubChem BioAssay.
